# Calls of active or inactive are those of the source. Rule for the calls: active = hit-call score of the fitted dose curve at least 0.9, where 1 is the maximum; inactive = score below 0.9.
# Key:
# Details in all cases: mRNA level, 48 h; actives raise or lower the signal
# [1] = read-out: Bcl-2 (BID) gene, BID (gene 637); assay: LTEA_HepaRG_BID: Life Technologies and Expression Analysis (LTEA) Assay for Bcl-2 (BID) gene using HepaRG (AID 2283476)
# Outline: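 Gain or loss of BID expression is fitted relative to 0.5% DMSO vehicle. Human HepaRG liver cells received a 48 h chemical exposure over an eight-point concentration range.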
# Caspase-3 (Homo sapiens) = Caspase-3 (Homo sapiens) (UniProt P42574); assay: LTEA_HepaRG_CASP3: Life Technologies and Expression Analysis (LTEA) Assay for cysteine-aspartic acid protease (CASP3) using HepaRG (AID 2283477)
# Outline: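 Expression of CASP3 was quantified by TaqMan qRT-PCR against three housekeeping genes (ACTB, GAPDH, POLR2A), bidirectionally versus 0.5% DMSO. HepaRG cultures received compounds in duplicate, top 100 uM with half-log steps, for 48 h in serum-free induction medium.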
# [2] = read-out: Cytochrome P450 (CYP24A1), CYP24A1 (gene 1591); assay: LTEA_HepaRG_CYP24A1: Life Technologies and Expression Analysis (LTEA) Assay for Cytochrome P450 (CYP24A1) using HepaRG (AID 2283478)
# Outline: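 mRNA of CYP24A1 quantified by TaqMan qRT-PCR (ACTB/GAPDH/POLR2A normalization) after 48 h chemical exposure of HepaRG cells, top concentration 100 uM, half-log steps, 0.5% DMSO vehicle, duplicates. Curves fitted bidirectionally against DMSO baseline.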
# [3] = read-out: Cytochrome P450 (CYP1A2), CYP1A2 (gene 1544); assay: LTEA_HepaRG_CYP1A2: Life Technologies and Expression Analysis (LTEA) Assay for Cytochrome P450 (CYP1A2) using HepaRG (AID 2283479);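 for AC50: TaqMan qRT-PCR transcript level normalized to ACTB GAPDH and POLR2A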
# Outline: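 CYP1A2 transcript measured by TaqMan qRT-PCR against three housekeeping genes after 48-hour chemical exposure of HepaRG cells. Eight-point half-log series topping at 100 uM in 0.5% DMSO, duplicates; gain or loss fitted relative to vehicle.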
# [4] = read-out: cysteine-aspartic acid protease (CASP8), CASP8 (gene 841); assay: LTEA_HepaRG_CASP8: Life Technologies and Expression Analysis (LTEA) Assay for cysteine-aspartic acid protease (CASP8) using HepaRG (AID 2283480)
# Outline: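 HepaRG, 48 h exposure, duplicate wells; 8 conc, half-log from 100 uM, 0.5% DMSO. Serum-free induction medium. CASP8 mRNA by TaqMan qRT-PCR, norm. ACTB/GAPDH/POLR2A; gain/loss fitted vs DMSO.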
# [5] = read-out: Cytochrome P450 (CYP2B6), CYP2B6 (gene 1555); assay: LTEA_HepaRG_CYP2B6: Life Technologies and Expression Analysis (LTEA) Assay for Cytochrome P450 (CYP2B6) using HepaRG (AID 2283481)
# Outline: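 CYP2B6 transcript level quantified by qRT-PCR against three housekeeping genes, fitted bidirectionally relative to DMSO. HepaRG cultures received chemicals for 48 h, 8-point half-log series from 100 uM in 0.5% DMSO, duplicate wells, serum-free induction medium.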
# [6] = read-out: Cytochrome P450 2C19 (Homo sapiens) (UniProt P33261); assay: LTEA_HepaRG_CYP2C19: Life Technologies and Expression Analysis (LTEA) Assay for CYP2C19 using HepaRG (AID 2283482)
# Outline: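 CYP2C19 transcript levels by qRT-PCR, normalized to three housekeeping genes, in HepaRG cells after 48 h chemical exposure. Eight-point half-log series topping at 100 uM, 0.5% DMSO vehicle. Increases and decreases both fitted against DMSO.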
# CYP2C9 (gene 1559) = assay: LTEA_HepaRG_CYP2C9: Life Technologies and Expression Analysis (LTEA) Assay for CYP2C9 using HepaRG (AID 2283484)
# Outline: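 Cells plated 48 h, switched to serum-free induction medium, then treated in duplicate for 48 h at eight concentrations (max 100 uM, 0.5% DMSO). RNA then analysed by qRT-PCR for CYP2C9; curves fitted in both directions relative to DMSO.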
# CYP2E1 (gene 1571) = assay: LTEA_HepaRG_CYP2E1: Life Technologies and Expression Analysis (LTEA) Assay for CYP2E1 using HepaRG (AID 2283485)
# Outline: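 Differentiated HepaRG cells were treated in duplicate for 48 h with chemicals in 0.5% DMSO, from 100 uM downward in half-log dilutions. RNA was then analysed by qRT-PCR for CYP2E1 induction or loss.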
# CYP2C8 (gene 1558) = assay: LTEA_HepaRG_CYP2C8: Life Technologies and Expression Analysis (LTEA) Assay for CYP2C8 using HepaRG (AID 2283483)
# Outline: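 CYP2C8 mRNA induction or loss, by qRT-PCR normalized to ACTB/GAPDH/POLR2A, is read in HepaRG cells after 48 h treatment. Concentrations run from 100 uM down in half-log dilutions, with 0.5% DMSO as vehicle and baseline.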
# Chain of Cytochrome P450 2C19 (Homo sapiens) (P33261 whole entry, looked up): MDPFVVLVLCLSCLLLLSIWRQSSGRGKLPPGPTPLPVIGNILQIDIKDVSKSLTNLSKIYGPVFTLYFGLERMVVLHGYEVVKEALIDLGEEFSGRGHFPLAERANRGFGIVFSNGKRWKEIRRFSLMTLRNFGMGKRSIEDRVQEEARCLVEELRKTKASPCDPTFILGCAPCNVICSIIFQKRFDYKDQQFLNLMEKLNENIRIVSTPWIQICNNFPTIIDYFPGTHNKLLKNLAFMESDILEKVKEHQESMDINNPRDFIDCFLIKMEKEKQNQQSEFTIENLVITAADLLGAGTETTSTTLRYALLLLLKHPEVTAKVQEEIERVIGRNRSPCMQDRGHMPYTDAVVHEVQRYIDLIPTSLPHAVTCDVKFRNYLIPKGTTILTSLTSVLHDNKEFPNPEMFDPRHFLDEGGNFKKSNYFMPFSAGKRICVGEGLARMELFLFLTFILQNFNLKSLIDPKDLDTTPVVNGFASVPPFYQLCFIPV
# Chain of Caspase-3 (Homo sapiens) (P42574 whole entry, looked up): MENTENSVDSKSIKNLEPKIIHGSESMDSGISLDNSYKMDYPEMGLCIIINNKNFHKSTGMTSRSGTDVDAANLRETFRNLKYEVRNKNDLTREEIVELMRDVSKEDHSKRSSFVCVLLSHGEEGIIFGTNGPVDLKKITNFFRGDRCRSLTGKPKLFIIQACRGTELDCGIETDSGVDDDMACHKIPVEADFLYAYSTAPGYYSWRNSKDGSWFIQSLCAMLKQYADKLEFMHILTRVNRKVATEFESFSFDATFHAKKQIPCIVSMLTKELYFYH
smiles,measurement,setting,value
Cc1occc(=O)c1O,outcome,[1],inactive
same,outcome,Caspase-3 (Homo sapiens),inactive
same,outcome,[2],inactive
same,outcome,[3],inactive
same,outcome,[4],inactive
same,outcome,[5],inactive
same,outcome,[6],inactive
same,outcome,CYP2C9 (gene 1559),inactive
same,outcome,CYP2E1 (gene 1571),inactive
Cc1ccc(C(C)(C)C)c(O)c1,outcome,[1],inactive
same,outcome,Caspase-3 (Homo sapiens),inactive
same,outcome,[2],inactive
same,AC50,[3],25.6 µM (active)
same,outcome,[4],inactive
same,outcome,[5],inactive
same,outcome,[6],inactive
same,outcome,CYP2C8 (gene 1558),inactive
same,outcome,CYP2C9 (gene 1559),inactive
same,outcome,CYP2E1 (gene 1571),inactive
O=C(NS(=O)(=O)/C=C/c1cccs1)c1ccc(F)cc1Br,outcome,[1],inactive
same,outcome,Caspase-3 (Homo sapiens),inactive
same,outcome,[2],inactive
same,outcome,[3],inactive
same,outcome,[4],inactive
same,outcome,[5],inactive
same,AC50,[6],13 µM (active)
same,outcome,CYP2C9 (gene 1559),inactive
same,AC50,CYP2E1 (gene 1571),25.3 µM (active)
CCCC(=O)O,outcome,[1],inactive
same,outcome,Caspase-3 (Homo sapiens),inactive
same,outcome,[2],inactive
same,outcome,[3],inactive
same,outcome,[4],inactive
same,outcome,[5],inactive
same,outcome,[6],inactive
same,outcome,CYP2C9 (gene 1559),inactive
same,outcome,CYP2E1 (gene 1571),inactive
CC(=O)O[C@]1(C(C)=O)CC[C@H]2[C@@H]3C=C(Cl)C4=CC(=O)[C@@H]5C[C@@H]5[C@]4(C)[C@H]3CC[C@@]21C,outcome,[1],inactive
same,outcome,Caspase-3 (Homo sapiens),inactive
same,AC50,[2],3.16 nM (active)
same,AC50,[3],78.7 µM (active)
same,outcome,[4],inactive
same,AC50,[5],50 µM (active)
same,AC50,[6],63.5 µM (active)
same,outcome,CYP2C8 (gene 1558),inactive
same,AC50,CYP2C9 (gene 1559),50 µM (active)
same,AC50,CYP2E1 (gene 1571),36.9 µM (active)
O=[Si]=O,outcome,[1],inactive
same,outcome,Caspase-3 (Homo sapiens),inactive
same,outcome,[2],inactive
same,AC50,[3],50 µM (active)
same,AC50,[5],0.099 µM (active)
same,outcome,[6],inactive
same,outcome,CYP2C8 (gene 1558),inactive
same,outcome,CYP2C9 (gene 1559),inactive
same,outcome,CYP2E1 (gene 1571),inactive
Oc1ccc(O)cc1,outcome,[1],inactive
same,outcome,Caspase-3 (Homo sapiens),inactive
same,outcome,[2],inactive
same,AC50,[3],50 µM (active)
same,outcome,[4],inactive
same,outcome,[5],inactive
same,outcome,[6],inactive
same,outcome,CYP2C8 (gene 1558),inactive
same,outcome,CYP2C9 (gene 1559),inactive
same,outcome,CYP2E1 (gene 1571),inactive
CC(=O)O,outcome,[1],inactive
same,outcome,Caspase-3 (Homo sapiens),inactive
same,outcome,[2],inactive
same,outcome,[3],inactive
same,outcome,[4],inactive
same,outcome,[5],inactive
same,outcome,[6],inactive
same,outcome,CYP2C8 (gene 1558),inactive
same,outcome,CYP2C9 (gene 1559),inactive
same,outcome,CYP2E1 (gene 1571),inactive
O=Cc1ccccc1C=O,outcome,[1],inactive
same,outcome,Caspase-3 (Homo sapiens),inactive
same,AC50,[3],7.32 µM (active)
same,AC50,[5],23.3 µM (active)
same,outcome,[6],inactive
same,outcome,CYP2C8 (gene 1558),inactive
same,outcome,CYP2C9 (gene 1559),inactive
same,outcome,CYP2E1 (gene 1571),inactive
CCCCC(CC)CO (configuration not stated),outcome,[1],inactive
same,outcome,Caspase-3 (Homo sapiens),inactive
same,AC50,[3],50 µM (active)
same,outcome,[5],inactive
same,outcome,[6],inactive
same,outcome,CYP2C8 (gene 1558),inactive
same,outcome,CYP2C9 (gene 1559),inactive
same,outcome,CYP2E1 (gene 1571),inactive
CCC(C)N(C)C(=O)c1cc2ccccc2c(-c2ccccc2Cl)n1 (configuration not stated),outcome,[1],inactive
same,outcome,Caspase-3 (Homo sapiens),inactive
same,AC50,[3],50.5 µM (active)
same,AC50,[5],1.38 µM (active)
same,AC50,[6],4.31 µM (active)
same,AC50,CYP2C8 (gene 1558),1.77 µM (active)
same,outcome,CYP2C9 (gene 1559),inactive
same,AC50,CYP2E1 (gene 1571),14.1 µM (active)
CC(C)(O)c1ccc(CNC(=O)c2cccnc2Oc2ccc(F)cc2)cc1,outcome,[1],inactive
same,outcome,Caspase-3 (Homo sapiens),inactive
same,outcome,[3],inactive
same,outcome,[4],inactive
same,AC50,[5],0.432 µM (active)
same,AC50,[6],8.99 µM (active)
same,outcome,CYP2C9 (gene 1559),inactive
same,AC50,CYP2E1 (gene 1571),37.9 µM (active)
CN(C)CCCN(C)CCCN(C)C,outcome,Caspase-3 (Homo sapiens),inactive
same,outcome,[2],inactive
same,outcome,[3],inactive
same,outcome,[4],inactive
same,outcome,[5],inactive
same,outcome,[6],inactive
same,outcome,CYP2C9 (gene 1559),inactive
same,outcome,CYP2E1 (gene 1571),inactive
CN(C)C(=O)NC1(c2ccccc2)CCN(CC[C@@]2(c3ccc(F)c(F)c3)CN(C(=O)c3ccccc3)CCO2)CC1,outcome,[1],inactive
same,outcome,Caspase-3 (Homo sapiens),inactive
same,AC50,[3],47 µM (active)
same,outcome,[5],inactive
same,AC50,[6],2.65 µM (active)
same,outcome,CYP2C8 (gene 1558),inactive
same,outcome,CYP2C9 (gene 1559),inactive
same,AC50,CYP2E1 (gene 1571),29.6 µM (active)
CC(=O)[C@@]1(O)CC[C@H]2[C@@H]3CCC4=CC(=O)CC[C@]4(C)[C@H]3CC[C@@]21C,outcome,Caspase-3 (Homo sapiens),inactive
CCCCOC(=O)CCCCC(=O)OCCCC,outcome,[1],inactive
same,outcome,Caspase-3 (Homo sapiens),inactive
same,AC50,[3],50 µM (active)
same,outcome,[5],inactive
same,outcome,[6],inactive
same,outcome,CYP2C8 (gene 1558),inactive
same,outcome,CYP2C9 (gene 1559),inactive
same,outcome,CYP2E1 (gene 1571),inactive
NC1CCCCC1,outcome,[1],inactive
same,outcome,Caspase-3 (Homo sapiens),inactive
same,outcome,[3],inactive
same,outcome,[4],inactive
same,outcome,[5],inactive
same,outcome,[6],inactive
same,outcome,CYP2C9 (gene 1559),inactive
same,outcome,CYP2E1 (gene 1571),inactive
OCC(O)CO,outcome,Caspase-3 (Homo sapiens),inactive
same,outcome,[2],inactive
same,outcome,[3],inactive
same,outcome,[4],inactive
same,AC50,[5],22.6 µM (active)
same,outcome,[6],inactive
same,outcome,CYP2C9 (gene 1559),inactive
same,outcome,CYP2E1 (gene 1571),inactive
CS(=O)(=O)c1ccc([C@@H](C[C@H]2CCC(=O)C2)C(=O)Nc2cnccn2)cc1Cl,AC50,[1],2.25 µM (active)
same,AC50,Caspase-3 (Homo sapiens),843 nM (active)
same,AC50,[4],1.2 µM (active)
same,AC50,[6],1.38 µM (active)
same,AC50,CYP2C8 (gene 1558),1.09 µM (active)
same,outcome,CYP2C9 (gene 1559),inactive
same,outcome,CYP2E1 (gene 1571),inactive
CCCCCCCCCCCCCCOS(=O)(=O)O,outcome,Caspase-3 (Homo sapiens),inactive
same,outcome,[2],inactive
same,outcome,[3],inactive
same,outcome,[4],inactive
same,AC50,[5],85.6 µM (active)
same,outcome,[6],inactive
same,AC50,CYP2C9 (gene 1559),64.4 µM (active)
same,AC50,CYP2E1 (gene 1571),42.3 µM (active)
CC(C)c1cccc(C(C)C)c1,outcome,[1],inactive
same,outcome,Caspase-3 (Homo sapiens),inactive
same,outcome,[3],inactive
same,outcome,[4],inactive
same,outcome,[5],inactive
same,outcome,[6],inactive
same,outcome,CYP2C9 (gene 1559),inactive
same,outcome,CYP2E1 (gene 1571),inactive

# — PubChem BioAssay (EPA / NIEHS)
